Results filed as inconclusive are left out. Active and inactive are the calls of the source. How the source made its calls, unless noted: active means hit-call score of the fitted dose curve at least 0.9, where 1 is the maximum; inconclusive means response in the unintended direction; inactive means score below 0.9.

A short description of assay [1]: ATG_TAL_CIS: Attagene CIS-FACTORIAL HepG2 Assay for human TAL Basal Promoter (AID 2282966; active means hit-call score of the fitted dose curve at least 0.9, where 1 is the maximum; inactive means score below 0.9;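 further: background control endpoint measuring basal TAL promoter reporter mRNA not a specific factor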). The note with it: HepG2 Attagene cis-factorial TAL promoter reporter; actives raise or lower the signal. In a few lines:
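Endogenous transcription-factor activity is sensed in HepG2 cells through transfected cis-promoter reporter constructs. After 24 h dosing, reporter transcripts are quantified by RT-PCR and capillary electrophoresis. Gain or loss of signal is fitted relative to DMSO.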

A short description of assay [2]: ATG_TGFb_CIS: Attagene CIS-FACTORIAL HepG2 Assay for human Transforming Growth Factor (TGF) (AID 2282967; active means hit-call score of the fitted dose curve at least 0.9, where 1 is the maximum; inactive means score below 0.9). As to conditions: HepG2 Attagene CIS TGFb reporter, mRNA transcription; actives raise or lower the signal. The essentials: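 Transient MRTU transfection of HepG2 (FuGene 6). Dose 24 h. TriZol RNA, oligo(dT) RT, PCR, 6-FAM primer extension, HpaI cut, CE. Bidirectional fit, DMSO = baseline.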

Assay [3] in a line: ATG_VDRE_CIS: Attagene CIS-FACTORIAL HepG2 Assay for human Vitamin D Receptor Element (VDRE) (AID 2282968; active means hit-call score of the fitted dose curve at least 0.9, where 1 is the maximum; inactive means score below 0.9). As to conditions: HepG2 VDRE cis-reporter transcription, actives raise or lower the signal. The essentials:
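Compounds were applied for 24 h to HepG2 cells transfected with promoter-regulated reporter units. Total RNA was reverse-transcribed, and reporter amplicons were fluorescently labelled and sized by capillary electrophoresis.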

Assay [4] concerns the target Nuclear receptor subfamily 1 group I member 3 (Homo sapiens) (UniProt Q14994). The assay is described as follows: ATG_CAR_TRANS: Attagene TRANS-FACTORIAL HepG2 Assay for human Constitutive Androstane Receptor (CAR) (AID 2282969).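 Further: activators raise reporter mRNA above DMSO so AC50 marks induction.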 The note with it: HepG2 Attagene TRANS-FACTORIAL CAR reporter. In a few lines: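 Transiently transfected HepG2, multiplex TRANS reporters (CAR-Gal4 chimera driving GAL4-UAS reporter). 24 h dosing. Readout: reporter transcript by RT-PCR + capillary electrophoresis, fluorescence intensity; positive direction vs DMSO.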

Assay [5] deals with X-box-binding protein 1 (Homo sapiens) (UniProt P17861). The assay is described as follows: ATG_Xbp1_CIS: Attagene CIS-FACTORIAL HepG2 Assay for human X-box Binding Protein 1 (XBP1) (AID 2282972; active means hit-call score of the fitted dose curve at least 0.9, where 1 is the maximum; inactive means score below 0.9). The note with it: HepG2 XBP1 cis-element reporter, Attagene multiplex; actives raise or lower the signal. The essentials: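 Human hepatoma HepG2, cis-element reporter system, 24 h treatment; mRNA quantified by RT-PCR/CE fluorescence; fit relative to DMSO.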
X-box-binding protein 1 (Homo sapiens), sequence (P17861 whole entry, looked up): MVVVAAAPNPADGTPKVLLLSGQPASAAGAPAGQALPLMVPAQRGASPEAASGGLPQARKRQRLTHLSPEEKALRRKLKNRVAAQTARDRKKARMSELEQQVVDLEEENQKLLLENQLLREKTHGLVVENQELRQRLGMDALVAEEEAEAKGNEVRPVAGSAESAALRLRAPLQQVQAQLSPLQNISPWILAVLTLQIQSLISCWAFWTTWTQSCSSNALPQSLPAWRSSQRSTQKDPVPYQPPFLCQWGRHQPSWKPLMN

Assay [6] is described as follows: ATG_M_19_TRANS: Attagene TRANS-FACTORIAL HepG2 Assay for M19 Transcription Factor (Internal Marker) (AID 2282974). The note with it: HepG2 Attagene TRANS-FACTORIAL M19 internal marker reporter. In a few lines: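 Transfected HepG2 (GAL4-UAS MRTUs), 24 h compound, TriZol RNA, DNase-treated RT, reporter PCR, FAM label, HpaI digest, CE fluorescence; gain vs DMSO.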

The target in assay [7] is Bile acid receptor (Homo sapiens) (UniProt Q96RI1). The assay is described as follows: ATG_FXR_TRANS: Attagene TRANS-FACTORIAL HepG2 Assay for Farnesoid X Receptor (FXR) (AID 2282979).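 Further: hits raise reporter mRNA above DMSO so AC50 marks FXR activation.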 The note with it: HepG2 Attagene TRANS FXR-GAL4 reporter transcription. The essentials: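 Chimeric FXR-GAL4 activity in transiently transfected human HepG2 liver cells is scored as induction of reporter mRNA after 24 h of dosing. Detection uses RT-PCR with fluorescent labelling and capillary electrophoresis, with DMSO serving as baseline.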
Bile acid receptor (Homo sapiens), sequence (Q96RI1 whole entry, looked up, the tested form may be a part): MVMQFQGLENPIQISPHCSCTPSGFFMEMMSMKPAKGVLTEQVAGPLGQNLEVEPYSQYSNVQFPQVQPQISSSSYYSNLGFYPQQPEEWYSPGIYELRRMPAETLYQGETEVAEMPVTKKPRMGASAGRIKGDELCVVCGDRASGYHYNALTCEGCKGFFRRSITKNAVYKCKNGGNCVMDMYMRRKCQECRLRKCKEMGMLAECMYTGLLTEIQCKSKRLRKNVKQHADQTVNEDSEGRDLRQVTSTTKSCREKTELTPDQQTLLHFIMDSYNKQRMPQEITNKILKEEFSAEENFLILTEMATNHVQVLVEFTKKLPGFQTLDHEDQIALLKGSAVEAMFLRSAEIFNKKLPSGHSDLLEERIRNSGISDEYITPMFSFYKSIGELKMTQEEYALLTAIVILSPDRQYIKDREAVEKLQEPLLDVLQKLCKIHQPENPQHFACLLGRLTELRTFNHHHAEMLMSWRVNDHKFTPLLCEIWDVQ

Assay [8] deals with Oxysterols receptor LXR-alpha (Homo sapiens) (UniProt Q13133). The assay is described as follows: ATG_LXRa_TRANS: Attagene TRANS-FACTORIAL HepG2 Assay for human Liver X Receptor alpha (LXRa) (AID 2282980). As to conditions: HepG2 Attagene TRANS reporter, LXRa transactivation. The essentials: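 Transient HepG2 transfectants, 24 h dosing, RT-PCR/CE mRNA reporter quantitation; gain-of-signal vs DMSO.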
Oxysterols receptor LXR-alpha (Homo sapiens), sequence (Q13133 whole entry, looked up): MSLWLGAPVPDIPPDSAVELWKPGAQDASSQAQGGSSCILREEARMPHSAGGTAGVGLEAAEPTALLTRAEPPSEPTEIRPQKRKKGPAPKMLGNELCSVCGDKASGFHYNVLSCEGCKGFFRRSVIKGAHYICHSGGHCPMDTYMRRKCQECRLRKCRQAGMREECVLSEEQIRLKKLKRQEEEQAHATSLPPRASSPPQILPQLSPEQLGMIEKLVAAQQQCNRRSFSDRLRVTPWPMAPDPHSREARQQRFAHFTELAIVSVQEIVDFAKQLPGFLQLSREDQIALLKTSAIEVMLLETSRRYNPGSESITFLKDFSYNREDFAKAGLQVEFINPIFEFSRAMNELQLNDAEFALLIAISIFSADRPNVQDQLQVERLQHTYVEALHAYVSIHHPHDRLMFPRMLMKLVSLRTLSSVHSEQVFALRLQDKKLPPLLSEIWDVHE

Assay [9] in a line: ATG_M_32_TRANS: Attagene TRANS-FACTORIAL HepG2 Assay for M32 Transcription Factor (Internal Marker) (AID 2282984).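 Further: transcript level of a background control reporter unit measured by RT-PCR and capillary electrophoresis.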 As to conditions: HepG2 Attagene TRANS M32 internal marker reporter. In a few lines: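 Internal-marker readout from a multiplexed transcription reporter panel. HepG2 cells were transfected with GAL4-UAS reporter units, treated 24 hours, and reporter transcript levels determined by fluorescence after RT-PCR and capillary separation.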

Assay [10] deals with Nuclear receptor subfamily 4 group A member 2 (Homo sapiens) (UniProt P43354). The assay is described as follows: ATG_NURR1_TRANS: Attagene TRANS-FACTORIAL HepG2 Assay for human Nuclear Receptor Related Protein 1 (NURR1) (AID 2282985). As to conditions: HepG2 Attagene TRANS reporter, mRNA readout. In a few lines: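 Endpoint: reporter mRNA increase relative to DMSO. HepG2 cells transfected with reporter units, treated 24 h; RNA processed by RT-PCR, labelling, HpaI digestion and capillary electrophoresis.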
Nuclear receptor subfamily 4 group A member 2 (Homo sapiens), sequence (P43354 whole entry, looked up): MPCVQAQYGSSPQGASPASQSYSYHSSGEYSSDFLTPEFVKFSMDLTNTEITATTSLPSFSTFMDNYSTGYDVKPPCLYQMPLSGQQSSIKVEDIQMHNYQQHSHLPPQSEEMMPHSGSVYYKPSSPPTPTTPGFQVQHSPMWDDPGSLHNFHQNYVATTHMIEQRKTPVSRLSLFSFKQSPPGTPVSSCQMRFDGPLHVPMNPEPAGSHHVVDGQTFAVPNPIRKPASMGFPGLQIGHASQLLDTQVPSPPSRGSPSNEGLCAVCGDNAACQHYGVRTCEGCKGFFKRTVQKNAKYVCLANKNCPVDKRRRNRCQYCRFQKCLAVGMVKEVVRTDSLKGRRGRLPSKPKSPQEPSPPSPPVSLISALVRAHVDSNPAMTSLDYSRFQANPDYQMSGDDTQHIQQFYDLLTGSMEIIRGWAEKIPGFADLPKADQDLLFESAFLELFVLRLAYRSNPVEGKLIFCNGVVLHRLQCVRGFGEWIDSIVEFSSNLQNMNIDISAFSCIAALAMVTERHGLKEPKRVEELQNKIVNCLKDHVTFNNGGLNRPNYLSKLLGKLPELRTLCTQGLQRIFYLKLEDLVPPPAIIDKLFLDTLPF

The target in assay [11] is Transcriptional activator Myb (Homo sapiens) (UniProt P10242). The assay is described as follows: ATG_Myb_CIS: Attagene CIS-FACTORIAL HepG2 Assay for human Myeloblastosis (Myb) Proto-Oncogene Transcription Factor (AID 2282986; active means hit-call score of the fitted dose curve at least 0.9, where 1 is the maximum; inactive means score below 0.9). As to conditions: HepG2 Attagene CIS-FACTORIAL Myb reporter transcription; actives raise or lower the signal. In a few lines: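 After 24 h of compound dosing, total RNA from transfected HepG2 cells is reverse-transcribed and the reporter sequences amplified, labeled and separated by capillary electrophoresis. Values come from bidirectional fitting against DMSO.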
Transcriptional activator Myb (Homo sapiens), sequence (P10242 whole entry, looked up): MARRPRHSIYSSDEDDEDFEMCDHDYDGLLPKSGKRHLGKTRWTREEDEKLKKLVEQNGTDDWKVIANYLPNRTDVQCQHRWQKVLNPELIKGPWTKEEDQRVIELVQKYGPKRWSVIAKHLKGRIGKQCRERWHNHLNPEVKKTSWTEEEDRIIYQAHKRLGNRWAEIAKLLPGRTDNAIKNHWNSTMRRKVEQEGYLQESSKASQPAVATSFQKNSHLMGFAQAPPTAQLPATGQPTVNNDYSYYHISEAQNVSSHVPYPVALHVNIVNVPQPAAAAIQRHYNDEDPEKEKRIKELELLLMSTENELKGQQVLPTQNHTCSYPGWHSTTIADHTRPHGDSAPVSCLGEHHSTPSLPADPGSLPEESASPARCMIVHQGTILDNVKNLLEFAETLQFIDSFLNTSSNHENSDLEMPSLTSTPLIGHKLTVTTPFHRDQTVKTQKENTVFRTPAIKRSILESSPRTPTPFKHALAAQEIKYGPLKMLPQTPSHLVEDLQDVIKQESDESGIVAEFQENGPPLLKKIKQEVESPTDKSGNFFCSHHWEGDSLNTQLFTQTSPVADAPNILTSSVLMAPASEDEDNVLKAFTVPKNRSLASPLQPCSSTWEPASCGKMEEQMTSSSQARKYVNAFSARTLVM

The target in assay [12] is Nuclear respiratory factor 1 (Homo sapiens) (UniProt Q16656). The assay is described as follows: ATG_NRF1_CIS: Attagene CIS-FACTORIAL HepG2 Assay for human Nuclear Respiratory Factor 1 (NRF1) Orphan Gene (AID 2282987; active means hit-call score of the fitted dose curve at least 0.9, where 1 is the maximum; inactive means score below 0.9). As to conditions: HepG2 NRF1 cis-element reporter, Attagene multiplex; actives raise or lower the signal. In a few lines: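 Measured: fluorescent reporter-specific RT-PCR products from transfected HepG2 cells, separated by capillary electrophoresis. Exposure lasted 24 h. Analysis used bidirectional curve fitting with DMSO as negative control.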
Nuclear respiratory factor 1 (Homo sapiens), sequence (Q16656 whole entry, looked up): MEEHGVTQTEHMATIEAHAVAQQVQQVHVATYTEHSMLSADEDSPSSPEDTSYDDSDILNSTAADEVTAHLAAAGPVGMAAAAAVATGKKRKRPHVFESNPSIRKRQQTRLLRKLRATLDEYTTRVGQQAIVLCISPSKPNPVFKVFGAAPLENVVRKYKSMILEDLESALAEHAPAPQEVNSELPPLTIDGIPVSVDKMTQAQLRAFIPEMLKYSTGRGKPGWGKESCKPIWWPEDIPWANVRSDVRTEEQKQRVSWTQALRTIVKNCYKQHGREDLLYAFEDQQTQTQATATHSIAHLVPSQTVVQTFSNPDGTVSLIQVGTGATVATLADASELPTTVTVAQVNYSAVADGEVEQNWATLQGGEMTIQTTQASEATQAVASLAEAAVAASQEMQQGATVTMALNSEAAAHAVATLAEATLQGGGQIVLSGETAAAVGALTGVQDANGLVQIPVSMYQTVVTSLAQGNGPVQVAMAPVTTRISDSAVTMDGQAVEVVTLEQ

Assay [13] addresses Estrogen receptor (Homo sapiens) (UniProt P03372). The assay is described as follows: ATG_ERa_TRANS: Attagene TRANS-FACTORIAL HepG2 Assay for human Estrogen Receptor alpha (ERa) (AID 2282970). As to conditions: HepG2 Attagene TRANS ERa GAL4 reporter, mRNA. The essentials: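 Transfected HepG2 cells carrying GAL4-UAS-driven reporter units were dosed for 24 hours. Total RNA was reverse-transcribed, reporter sequences PCR-amplified, FAM-labelled, HpaI-digested and resolved by capillary electrophoresis. Increases over DMSO control defined activity.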

A short description of assay [14]: ATG_GAL4_TRANS: Attagene TRANS-FACTORIAL HepG2 Assay for GAL4 (Internal Marker) (AID 2282976). The note with it: HepG2 Attagene TRANS GAL4 internal marker reporter. In a few lines: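 Fluorescence from capillary electrophoresis of labelled RT-PCR products quantifies reporter mRNA induction after 24 h dosing of HepG2 cells carrying transfected GAL4-UAS reporter transcription units. Vehicle DMSO serves as baseline.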

In assay [15] the target is Hepatocyte nuclear factor 4-alpha (Homo sapiens) (UniProt P41235). The assay is described as follows: ATG_HNF4a_TRANS: Attagene TRANS-FACTORIAL HepG2 Assay for human Hepatocyte Nuclear Factor 4 alpha (HNF4a) (AID 2282982). As to conditions: HepG2 HNF4a transactivation reporter, mRNA readout. In a few lines:
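Endpoint reflects transcriptional activation of a GAL4-UAS reporter by an HNF4a-GAL4 chimera in transfected HepG2 cells, 24 h post-dosing. Fluorescence from RT-PCR products separated by capillary electrophoresis; DMSO baseline.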

The nature of assay [16]: ATG_M_06_TRANS: Attagene TRANS-FACTORIAL HepG2 Assay for M06 Transcription Factor (Internal Marker) (AID 2282983). The note with it: HepG2 Attagene TRANS M06 internal marker reporter. In a few lines: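 Human liver HepG2 cells bearing transiently transfected chimeric NR-GAL4 reporter units were treated with chemicals for 24 h. Total RNA was reverse-transcribed, reporter sequences amplified and labelled, then quantified by capillary electrophoresis. Activity was fitted upward relative to DMSO.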

Assay [17] has as its target Glucocorticoid receptor (Homo sapiens) (UniProt P04150). The assay is described as follows: ATG_GR_TRANS: Attagene TRANS-FACTORIAL HepG2 Assay for human Glucocorticoid Receptor (GR) (AID 2282978).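 Further: activators score as hits since higher reporter transcript over DMSO is fitted.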 As to conditions: HepG2 Attagene TRANS GR reporter, mRNA transcription. In a few lines: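 After 24 h incubation with test chemical, transfected HepG2 cells were lysed for RNA; reporter cDNA was amplified, FAM-labelled, HpaI-digested and sized on a capillary analyser. Signal gain relative to DMSO was scored.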

Assay [18] deals with Oxysterols receptor LXR-beta (Homo sapiens) (UniProt P55055). The assay is described as follows: ATG_LXRb_TRANS: Attagene TRANS-FACTORIAL HepG2 Assay for human Liver X Receptor beta (LXRb) (AID 2282981). As to conditions: HepG2 Attagene TRANS GAL4-LXRb reporter, mRNA. The essentials: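 Multiplexed reporter assay, HepG2, 24 h dosing. Fluorescence of labelled RT-PCR products after capillary electrophoresis gives transcript level; positive fitting direction relative to DMSO.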
Oxysterols receptor LXR-beta (Homo sapiens), sequence (P55055 whole entry, looked up, the tested form may be a part): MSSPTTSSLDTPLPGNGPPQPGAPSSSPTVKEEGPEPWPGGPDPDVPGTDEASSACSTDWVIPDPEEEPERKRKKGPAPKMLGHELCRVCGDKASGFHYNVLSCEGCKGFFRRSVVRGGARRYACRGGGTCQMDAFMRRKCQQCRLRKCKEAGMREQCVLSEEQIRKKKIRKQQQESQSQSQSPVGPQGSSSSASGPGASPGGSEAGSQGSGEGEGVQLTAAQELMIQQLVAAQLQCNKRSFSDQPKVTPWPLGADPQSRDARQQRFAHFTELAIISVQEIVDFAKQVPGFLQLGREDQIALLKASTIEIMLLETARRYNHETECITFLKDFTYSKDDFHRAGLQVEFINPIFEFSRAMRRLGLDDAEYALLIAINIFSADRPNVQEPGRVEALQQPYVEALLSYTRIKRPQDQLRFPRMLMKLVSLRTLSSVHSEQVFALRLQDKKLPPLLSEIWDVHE

Nuclear receptor subfamily 1 group I member 3 (Homo sapiens), sequence (Q14994 whole entry, looked up, the tested form may be a part): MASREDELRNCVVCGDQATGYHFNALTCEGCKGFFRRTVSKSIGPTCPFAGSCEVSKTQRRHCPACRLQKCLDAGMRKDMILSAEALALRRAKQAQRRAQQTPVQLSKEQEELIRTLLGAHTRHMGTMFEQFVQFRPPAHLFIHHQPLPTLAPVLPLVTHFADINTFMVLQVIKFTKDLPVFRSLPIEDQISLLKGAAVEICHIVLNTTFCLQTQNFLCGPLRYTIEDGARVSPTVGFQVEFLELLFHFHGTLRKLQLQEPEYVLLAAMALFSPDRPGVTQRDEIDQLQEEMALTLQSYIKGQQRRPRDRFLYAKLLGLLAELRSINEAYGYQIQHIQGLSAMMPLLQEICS
Hepatocyte nuclear factor 4-alpha (Homo sapiens), sequence (P41235 whole entry, looked up, the tested form may be a part): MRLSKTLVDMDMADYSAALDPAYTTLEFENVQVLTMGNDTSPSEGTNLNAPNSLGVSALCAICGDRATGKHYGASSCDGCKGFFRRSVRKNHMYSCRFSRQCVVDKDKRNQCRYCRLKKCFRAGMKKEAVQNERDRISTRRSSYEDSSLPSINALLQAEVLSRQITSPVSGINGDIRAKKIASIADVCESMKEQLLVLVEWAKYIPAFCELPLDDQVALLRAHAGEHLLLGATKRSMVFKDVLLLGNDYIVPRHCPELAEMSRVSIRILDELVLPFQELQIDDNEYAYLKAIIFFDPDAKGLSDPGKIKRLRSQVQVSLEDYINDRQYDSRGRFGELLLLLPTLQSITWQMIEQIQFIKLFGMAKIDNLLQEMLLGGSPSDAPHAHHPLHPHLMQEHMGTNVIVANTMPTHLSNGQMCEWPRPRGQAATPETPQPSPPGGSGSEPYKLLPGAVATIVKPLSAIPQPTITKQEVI
Estrogen receptor (Homo sapiens), sequence (P03372 whole entry, looked up, the tested form may be a part): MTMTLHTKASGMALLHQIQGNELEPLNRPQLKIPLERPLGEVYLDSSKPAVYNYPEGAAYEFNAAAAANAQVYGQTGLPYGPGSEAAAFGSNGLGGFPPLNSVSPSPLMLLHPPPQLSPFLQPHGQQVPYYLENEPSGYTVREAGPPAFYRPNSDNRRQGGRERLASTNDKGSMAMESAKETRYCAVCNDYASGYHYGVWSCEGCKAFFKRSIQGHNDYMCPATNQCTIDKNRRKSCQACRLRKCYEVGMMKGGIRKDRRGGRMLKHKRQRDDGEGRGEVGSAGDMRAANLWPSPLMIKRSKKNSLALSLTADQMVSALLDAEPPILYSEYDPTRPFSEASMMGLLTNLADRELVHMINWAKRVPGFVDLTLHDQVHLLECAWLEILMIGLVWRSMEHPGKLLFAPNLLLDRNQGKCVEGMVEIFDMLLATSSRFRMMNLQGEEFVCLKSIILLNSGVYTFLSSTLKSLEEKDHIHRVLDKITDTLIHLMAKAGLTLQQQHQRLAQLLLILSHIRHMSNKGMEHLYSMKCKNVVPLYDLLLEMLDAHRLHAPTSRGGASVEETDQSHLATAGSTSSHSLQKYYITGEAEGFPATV

On to `CCCCCCCCCCC=CC#N`, for which the molecule was called inactive in assay [1], in [2], in assay [3], in assay [4], in [5] and in assay [6]. The molecule was classed as inactive in assay [7], in [8], in assay [9], in assay [10], in [11] and in assay [12].

Consider `O=c1c2ccccc2oc2ccccc12`, for which the outcome in [1], in assay [2], in assay [3], in [4], in assay [6] and in [14] was inactive. The result in assay [15], in [11] and in assay [12] was inactive. In assay [13], the concentration at half-maximal activity (AC50) – broadly, the concentration giving half of the maximal activity seen – is 27.8 µM (active).

In the case of `OC1OCCOC1O` (stereo not given), the molecule was classed as inactive in assay [1], in assay [2], in assay [3], in [4], in assay [13] and in assay [14]. For the same molecule, the call in assay [16], in assay [9], in [11] and in assay [12] was inactive.

For `Nc1nc2ccccc2[nH]1`, the outcome in [1], in assay [2], in assay [3], in assay [4], in [13] and in assay [5] was inactive. Further, the outcome in [17], in assay [7], in assay [8], in [18], in [15] and in [16] was inactive. The call in assay [9], in assay [10], in [11] and in assay [12] was inactive.

Take `CCO[Si](CCCN=C=O)(OCC)OCC`: the molecule was called inactive in assay [1], in assay [2], in assay [3], in [4], in assay [6] and in assay [14]. Also, the outcome in [8], in assay [18], in assay [15], in assay [16], in assay [9] and in [11] was inactive. In assay [12], the molecule was called inactive.

On to `CCOC(=O)CC`, for which the result in assay [1], in assay [2], in assay [3], in [4], in assay [13] and in [5] was inactive. Besides, the molecule was classed as inactive in assay [7], in assay [18], in [15], in [16], in assay [9] and in assay [10]. Also, the molecule was called inactive in [11] and in assay [12].
